# Results filed as inconclusive are left out. Values without a mark were called inactive. Calls of active or inactive are those of the source. Calls come from the whole dose curve; as a rule, active = well fitted cell-killing curve with a large enough effect; inconclusive = small, poorly fitted or top-dose-only effect, or effect the other way; inactive = no such curve, though single readings can be large or run the other way.
# Experiment: Quantitative High-Throughput drug screen in 47 multiple myeloma cell lines against the NCATS MIPE library collection: SKMM1_PLB cell viability assay (AID 1919863); note: nearly all actives have a fitted effect of over 35% in size; for viability: series mostly up to about 46 µM
# Conditions: SKMM1 myeloma viability, CellTiter-Glo ATP, 48 h; viability: stronger effect = lower value
# Text: PI: Beverly A. Mock Ph.D.
# Laboratory of Cancer Biology and Genetics,
# Center for Cancer Research, National Cancer Institute,
# National Institute of Health, Bethesda, Maryland
# Drug resistance and disease progression are common in multiple myeloma (MM) patients, underscoring the need for new therapeutic combinations. […] We hypothesized that effective combinations would reduce MYC expression and enhance p16 activity. […] These preclinical data identify potentially useful drug combinations for evaluation in drug-resistant MM and reveal potential mechanisms of combined drug sensitivity.
# Described herein is the primary MIPE qHTS used to cherrypick compounds. Validated compounds were then further tested for potential synergistic activiy.
# [1] Peat TJ, Gaikwad SM, Dubois W, Gyabaah-Kessie N, Zhang S, Gorjifard S, Phyo Z, Andres M, Hughitt VK, Simpson RM, Miller MA, Girvin AT, Taylor A, Williams D, D'Antonio N, Zhang Y, Rajagopalan A, Flietner E, Wilson K, Zhang X, Shinn P, Klumpp-Thomas C, McKnight C, Itkin Z, Chen L, Kazandijian D, Zhang J, Michalowski AM, Simmons JK, Keats J, Thomas CJ, Mock BA. Drug combinations identified by high-throughput screening promote cell cycle transition and upregulate Smad pathways in myeloma. Cancer Lett. 2023 Aug 1;568:216284. doi: 10.1016/j.canlet.2023.216284. Epub 2023 Jun 24. PMID: 37356470; PMCID: PMC10408729.
# SEQUENCE No. (e.g., 1, 2, 3, etc.); […] (e.g., Cells, Incubation, Reagent, etc.); VALUE and DESCRIPTION.
# 1; Cells; 5 uL; white, solid bottom 1536-well Greiner assay plate.
# 2; Compounds; 23 nL; Kalypsis pin tool (Wako USA) equipped with a 1536-well pin head to transfer to the assay plates.
# 3; Incubation; 48 hours; 37C incubation.
# 4; Reagent;5uL; CellTiter Glo (Promega).
# 5; Detector; 425V; Luminescence; Viewlux PerkinElmer.
# NOTES (numbers refer to Sequence numbers above)
# 1. The cell-based screening methods employed in this study were like those previously published. Briefly, the corresponding myeloma cell lines were screened in 1,536-well plates with 500 cells, 5-uL per well for inhibition of cell viability (assessed by measuring ATP levels with CellTiterGlo).
# 2. NCATS MIPE 4.0 library of approved and investigational drugs were added using the Kalypsis pin tool. Wells treated with DMSO only for 100% viability and media only for 0% viability were used as controls.
# 3. The assay plates were covered and incubated for 48 hours in a 37C, 5% CO2 incubator with controlled humidity.
# 4. After 48 hours, CellTilter-GloTM luminescent substrate mix (Promega) reagent was added to the assay plate and plates we incubated for 5 min at room temperature.
# 5. Signal was measured as median relative luminescence units on a ViewLux (PerkinElmer) multiplate reader.
# [1] Heske CM, Davis MI, Baumgart JT, Wilson K, Gormally MV, Chen L, Zhang X, Ceribelli M, Duveau DY, Guha R, Ferrer M, Arnaldez FI, Ji J, Tran HL, Zhang Y, Mendoza A, Helman LJ, Thomas CJ. Matrix Screen Identifies Synergistic Combination of PARP Inhibitors and Nicotinamide Phosphoribosyltransferase (NAMPT) Inhibitors in Ewing Sarcoma. Clin Cancer Res. 2017 Dec 1;23(23):7301-7311. doi: 10.1158/1078-0432.CCR-17-1121. Epub 2017 Sep 12. PMID: 28899971; PMCID: PMC6636827.
# Potency is the fitted concentration of half-maximal effect.
SMILES,viability [%],Potency
CCCc1cc(=O)[nH]c(=S)[nH]1,115,–
O=C(O)c1cccc(-c2noc(-c3ccccc3F)n2)c1,–,9.35 µM (active)
CCCCc1ccc2nc(NC(=O)OC)[nH]c2c1,–,0.0469 µM (active)
N=C(N=C(N)N)N1CCOCC1,125,–
CCN(CC)C(=S)SSC(=S)N(CC)CC,–,0.0105 µM (active)
Cc1cc(C2CCCCC2)n(O)c(=O)c1,–,9.35 µM (active)
Cc1cc2cc3c(C)cc(=O)oc3c(C)c2o1,–,26.4 µM (active)
O=C1CCc2ccc(OCCCCN3CCN(c4cccc(Cl)c4Cl)CC3)cc2N1,132,–
Oc1ccc(OCc2ccccc2)cc1,–,7.43 µM (active)
N[C@@H](Cc1cc(I)c(Oc2cc(I)c(O)c(I)c2)c(I)c1)C(=O)O,121,–
Nc1ccn([C@@H]2O[C@H](CO)[C@@H](O)C2O)c(=O)n1 (stereo not given in full),123,–
CC(=O)O[C@H]1C(=O)[C@@]2(C)C([C@H](OC(=O)c3ccccc3)[C@]3(O)C[C@H](OC(=O)[C@H](O)[C@@H](NC(=O)c4ccccc4)c4ccccc4)C(C)=C1C3(C)C)[C@]1(OC(C)=O)CO[C@@H]1C[C@@H]2O (stereo not given in full),–,0.0033 µM (active)
CCOC(=O)c1c(C)n(C)c2ccc(O)cc12,121,–
C[C@]12CCC(=O)C=C1CC[C@@H]1[C@H]2[C@@H](O)C[C@@]2(C)[C@H]1CC[C@]2(O)C(=O)CO,138,–
Cc1cc(=O)c2c(O)c3c(O)cc(=O)c4c3c3c(cc(O)c1c23)C(C)(C)C=4O,–,5.26 µM (active)
Clc1ccc2c(N3CCN(CCCN4CCN(c5ccnc6cc(Cl)ccc56)CC4)CC3)ccnc2c1,129,–
C[C@@H](N)C1CCC(C(=O)Nc2ccncc2)CC1 (stereo not given in full),141,–
CCOC(=O)C1=C[C@@H](OC(CC)CC)[C@H](NC(C)=O)[C@@H](N)C1,108,–
O=C(O)c1cccnc1Nc1cccc(C(F)(F)F)c1,127,–
CCCOc1ccc2nc(NC(=O)OC)[nH]c2c1,–,0.0093 µM (active)

SMILES,viability [%],Potency
NC(=O)Cc1cccc(C(=O)c2ccccc2)c1N,121,–
CC1=C(C)C(=O)C(C(CCCCCC(=O)O)c2ccccc2)=C(C)C1=O (stereo not given),86.2,–
CC(S)C(=O)NCC(=O)O (stereo not given),132,–
CC(=O)NC[C@H]1CN(c2ccc(N3CCOCC3)c(F)c2)C(=O)O1,–,3.72 µM (active)
CCC(C)(Oc1ccc(C2(c3ccc(OC(C)(CC)C(=O)O)cc3)CCCCC2)cc1)C(=O)O (stereo not given),130,–
CC(C)C[C@H](NC(=O)[C@H](Cc1ccccc1)NC(=O)c1cnccn1)B(O)O,–,0.0372 µM (active)
CC1=C(C(=O)O)N2C(=O)[C@@H](NC(=O)[C@H](N)C3=CCC=CC3)[C@H]2SC1,126,–
NNc1nncc2ccccc12,116,–
O=c1c(O)c(-c2cc(O)c(O)c(O)c2)oc2cc(O)cc(O)c12,–,20.9 µM (active)
Cc1nccn1CC1CCc2c(c3ccccc3n2C)C1=O (stereo not given),99.5,–
CC(C)[N+]1(C)[C@@H]2CC[C@H]1CC(OC(=O)C(CO)c1ccccc1)C2 (stereo not given in full),150,–
COc1cc(Nc2c(C#N)cnc3cc(OCCCN4CCN(C)CC4)c(OC)cc23)c(Cl)cc1Cl,–,23.5 µM (active)
Nc1ncn([C@H]2C[C@H](O)[C@@H](CO)O2)c(=O)n1,–,5.9 µM (active)
CN(C)C(=O)COC(=O)Cc1ccc(OC(=O)c2ccc(N=C(N)N)cc2)cc1,150,–
Clc1ccc(C(Cn2ccnc2)OCc2ccsc2Cl)c(Cl)c1 (stereo not given),–,13.2 µM (active)
Cc1cccc(-c2[nH]ncc2-c2ccc3ncccc3n2)n1,121,–
Cc1nc(-c2ccc(OCC(C)C)c(C#N)c2)sc1C(=O)O,114,–
COc1c2occc2cc2ccc(=O)oc12,118,–
O=P(O)(O)C(O)(Cn1ccnc1)P(=O)(O)O,138,–
Cc1ccc(C)c(OCCCC(C)(C)C(=O)O)c1,118,–
